Source: PubChem
HT1080NT lethal – kills 2HG-producing HT-1080-NT fibrosarcoma cells. Potency, µM (doses to about 46.1 µM), inactives show at the highest dose activity, negative = less viability, hits mostly cytotoxic. HT-1080-NT fibrosarcoma viability, CellTiter-Glo ATP luminescence, 48 h. actives 1.6% (n = 360,000). AID 686970;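 note: NT is the 2HG producing partner of a matched IDH1 knockdown line; potency is the fitted concentration of half-maximal effect; 0% = DMSO-treated cells and -100% = media-only wells without cells; nearly all actives have a fitted effect of over 55% in size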
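A 48-hour cytotoxicity screen used HT-1080-NT cells plated 2 hours before compound delivery. ATP-based CellTiter-Glo luminescence measured viability, normalized to DMSO and no-cell controls.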
HT1080 IDH1KD tx – kills HT-1080 cells with IDH1 knockdown; Potency, µM (doses to about 46.1 µM), inactives show top-dose activity, negative = toxicity, actives largely listed as cytotoxic; HT-1080 IDH1 knockdown viability, ATP luminescence, 48 h; actives 2% (n = 360,000); AID 686971;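 note: potency is the fitted concentration of half-maximal effect; 0% = DMSO wells and -100% = cell-free medium wells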
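Cytotoxicity counter-line: IDH1KD HT-1080, 48 h, CellTiter-Glo. Curves classed by r2, magnitude and activity.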
TDP1 cell CPT – DT40-hTDP1 cell growth loss with CPT; chicken DT40 Tdp1-/-;hTDP1 cells + 20 nM CPT, ATP luminescence, 48 h; Potency, µM (highest dose often 46.2 µM), for inactives: at the highest dose activity change, negative = growth inhibition, usual class: inhibitors; actives 12% (n = 420,000); AID 686979; note: potency is the fitted concentration of half-maximal effect; nearly all actives have a fitted effect of over 55% in size
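Chicken DT40 Tdp1-/- cells stably complemented with human TDP1 were seeded at 400 cells/well in medium containing 20 nM camptothecin, exposed to pin-transferred compounds, and grown at 37 °C for at least 48 hr. Viability was read as ATP luminescence.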
IL-1B inflam inh – blocks inflammasome-driven IL-1 beta release. THP-1 LPS/ATP IL-1B secretion, AlphaLISA, 16 h; active compounds read low. activity change, % at 57.5 µM. actives 4.7% (n = 360,000); in the data active = activity change below about -50%; inconclusive = mostly about -30% to -49%
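Secreted IL-1B measured by AlphaLISA bead assay after 16 h compound exposure of THP-1 cells; compounds (final up to 57.5 uM) added 1 h before LPS (250 ng/mL) and ATP (1.25 mM) stimulation; lower signal means less secretion.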
ALOX12 inh – inhibitors of human 12S-lipoxygenase ALOX12; actives 1.1% (n = 580,000); P18054; Potency, µM (top dose mostly 108 µM), inactives show at the highest dose activity change, negative = inhibition, usual class: inhibitors; purified 12hLO, xylenol orange hydroperoxide absorbance; note: potency is the fitted concentration of half-maximal effect
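Hydroperoxide product was detected by ferrous iron/xylenol orange as the 573 to 405 nm absorbance ratio. Arachidonic acid at 40 uM (final) was turned over for 30 min at room temperature by 150 nM human 12hLO, pH 7.0 Hepes buffer, after 15 min compound preincubation.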
DT40 TDP1 no CPT – qHTS for Inhibitors of human tyrosyl-DNA phosphodiesterase 1 (TDP1): qHTS in cells in absence of CPT; DT40 Tdp1-/- hTDP1 cells, no CPT, ATP luminescence, 48 h; Potency, µM (highest dose often 46.2 µM), without a hit: at the highest dose activity change, negative = growth inhibition, most hits filed as inhibitors; actives 15% (n = 420,000); AID 686978, 2013; note: potency is the fitted concentration of half-maximal effect; nearly all actives have a fitted effect of over 55% in size
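Seeded 400 DT40-hTDP1 cells/well (vehicle DMSO, no 20 nM CPT); pinned compounds; ≥48 hr at 37 °C; CellTiter-Glo luminescence as viability measure.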
* hit, by the source's call; ? = inconclusive; nt = no result given; [ ] = dose if it differs, or a comment. Shown is part of a subset that was picked to be rich in hits. Unless noted, calls come from the whole dose curve; as a rule, active = well fitted curve in the direction sought with a large enough effect; inconclusive = small, poorly fitted or top-dose-only effect, or another doubt; inactive = no such curve, though single readings can be large; an effect the other way counts as inactive or inconclusive. Unless noted, % is set by controls: 0 for no effect and ±100 for the full control effect.

SMILES	HT1080NT lethal	HT1080 IDH1KD tx	TDP1 cell CPT	IL-1B inflam inh	ALOX12 inh	DT40 TDP1 no CPT
O=C(c1ccccc1Cl)N1C[C@@H](CO)[C@H](c2ccncc2)C1	nt	nt	nt	nt	15%	nt
COc1ccc(-c2cn3c(n2)sc2cc(C(=O)Nc4ccc(C)c(Cl)c4)ccc23)cc1	nt	nt	-2%	nt	-18%	5%
O=C(c1ccc(C(F)(F)F)cc1)N1CCC2(CC1)Cc1ccccc1NC2=O	nt	nt	nt	nt	26%	nt
COc1ccc(C(=O)/C=C/c2cc(C(=O)O)cc3c2OCOC3)c(O)c1	?	?	?	-94*	-24%	23µM*
CCCc1nc2c(C)cc(Br)cn2c1Cc1ccc(OC)cc1C	?	?	?	-2	-21%	21µM*
Cn1c(CN2CC[C@H](c3nc4ccccc4[nH]3)C2)nc2ccccc21	nt	nt	nt	nt	85%[176 µM]	nt
CCCOc1ccc(CN2C[C@@H](CO)[C@H](C(=O)N(C)C)C2)cc1	nt	nt	nt	nt	54%	nt
O=C1[C@@H]2C[C@@H](CN2Cc2cnc3ccccc3c2)Oc2ccccc2N1Cc1ccccc1	nt	nt	nt	nt	20%	nt
Cc1ccc(S(=O)(=O)N2CCN(CCNC(=O)c3cccc(C(F)(F)F)c3)CC2)cc1	nt	nt	nt	nt	28µM*	nt
O=c1n(-c2ccc(Cl)cc2)nc2n1CCN(Cc1cccc3ccccc13)C2	nt	nt	nt	nt	11%[6.33 µM]	nt
Cc1nc(OCC(=O)Nc2ccc(C(C)C)cc2)c2ccccc2n1	nt	nt	nt	nt	-17%	nt
C#CC[N+](CC)(CC)CC#Cc1cccc(Cl)c1	-8%	-15%	?	-4	5%	?
CCCNC(=O)C(NC(=O)c1ccc(OC)cc1)C1CCN(C(=O)c2ccccc2C)CC1 (configuration not stated)	nt	nt	nt	nt	33%	nt
O=C1c2ccccc2C(=O)C1(c1ccccc1)N1CCN(c2cccc(C(F)(F)F)c2)CC1	nt	nt	?	nt	-13%	?
COc1ccc(CN2C=C(C(=O)OCc3noc(-c4ccc(C)cc4)n3)C(C)=NS2(=O)=O)cc1	nt	nt	nt	nt	8%	nt
Cc1ccc(CN2CC(=O)N3[C@H]4c5cc(Cl)ccc5OC[C@@H]4[C@H](c4ccccc4)[C@]3(C)C2=O)cc1	-3%	1%	?	-28	1%	?
COc1ccc(NC(=O)C(C2CC2)n2c(=O)c(-c3cc4ccccc4[nH]3)nc3ccccc32)cc1 (configuration not stated)	?	15µM*	29µM*	?	-1%	?
C[C@H](O)C#Cc1cnc2c(c1)C(=O)N([C@H](C)CO)C[C@@H](C)[C@@H](CN(C)Cc1ccc(-c3ccccc3)cc1)O2	?	-15%	?	-108*	?	1.3µM*
COc1cc(NC(=O)N2C[C@@H](F)C[C@H]2C(=O)N2CCc3ccccc3C2)cc(OC)c1	nt	nt	nt	nt	9%	nt
Oc1[nH]c2ccc(Br)cc2c1N=NC(=S)N1CCOCC1	?	1µM*	0.73µM*	158	40µM*	0.73µM*
CCN1C(=O)N[C@@H](c2cccc(F)c2)C(C(C)=O)=C1C	19%	9%	-28%	21	4%	-22%
CCOC(=O)C1=C(COc2ccccc2)NC(=O)NC1c1ccc(Br)cc1 (configuration not stated)	9%	0%	18µM*	?	-10%	16µM*
CC1(C(=O)NCc2cccnc2)Cc2c(-c3cccc(C(F)(F)F)c3)ccnc2O1 (configuration not stated)	?	?	23µM*	68	9%	21µM*
Cc1cccc(N=Nc2ccc(O)c3ncccc23)c1	?	7.3µM*	7.3µM*	3	?	6.5µM*
CC1CCC(NC(=O)c2ccc3c(Cl)c4c(nc3c2)CCCC4)CC1 (configuration not stated)	nt	nt	nt	nt	7%	nt
COc1cccc2c3cccc(OC)c3c3[nH]cnc3c12	-26%	21µM*	?	-102*	-8%	7.3µM*
